The source of these data is ChEMBL document CHEMBL3988442, “University of Dundee, Small-Polar-MMV Screening Library” (2021).

For some assays here: Potency and affinity values are given separately.

Holding throughout (set-up): scale not given: direction of the effect not stated beside the values
Experiment [1] has as its target Protein translocase subunit SecA (Escherichia coli (strain K12)) (UniProt P10408). Put plainly: Assay to Identify E. coli SecA ATPase Inhibitors. It counts as functional. The note with it: 30 µM.
For experiment [2], the target named is T1, Ubiquitin-activating enzyme e1, putative (Leishmania donovani (strain BPK282A1)) (UniProt E9BSI1).
T1 sequence (whole entry): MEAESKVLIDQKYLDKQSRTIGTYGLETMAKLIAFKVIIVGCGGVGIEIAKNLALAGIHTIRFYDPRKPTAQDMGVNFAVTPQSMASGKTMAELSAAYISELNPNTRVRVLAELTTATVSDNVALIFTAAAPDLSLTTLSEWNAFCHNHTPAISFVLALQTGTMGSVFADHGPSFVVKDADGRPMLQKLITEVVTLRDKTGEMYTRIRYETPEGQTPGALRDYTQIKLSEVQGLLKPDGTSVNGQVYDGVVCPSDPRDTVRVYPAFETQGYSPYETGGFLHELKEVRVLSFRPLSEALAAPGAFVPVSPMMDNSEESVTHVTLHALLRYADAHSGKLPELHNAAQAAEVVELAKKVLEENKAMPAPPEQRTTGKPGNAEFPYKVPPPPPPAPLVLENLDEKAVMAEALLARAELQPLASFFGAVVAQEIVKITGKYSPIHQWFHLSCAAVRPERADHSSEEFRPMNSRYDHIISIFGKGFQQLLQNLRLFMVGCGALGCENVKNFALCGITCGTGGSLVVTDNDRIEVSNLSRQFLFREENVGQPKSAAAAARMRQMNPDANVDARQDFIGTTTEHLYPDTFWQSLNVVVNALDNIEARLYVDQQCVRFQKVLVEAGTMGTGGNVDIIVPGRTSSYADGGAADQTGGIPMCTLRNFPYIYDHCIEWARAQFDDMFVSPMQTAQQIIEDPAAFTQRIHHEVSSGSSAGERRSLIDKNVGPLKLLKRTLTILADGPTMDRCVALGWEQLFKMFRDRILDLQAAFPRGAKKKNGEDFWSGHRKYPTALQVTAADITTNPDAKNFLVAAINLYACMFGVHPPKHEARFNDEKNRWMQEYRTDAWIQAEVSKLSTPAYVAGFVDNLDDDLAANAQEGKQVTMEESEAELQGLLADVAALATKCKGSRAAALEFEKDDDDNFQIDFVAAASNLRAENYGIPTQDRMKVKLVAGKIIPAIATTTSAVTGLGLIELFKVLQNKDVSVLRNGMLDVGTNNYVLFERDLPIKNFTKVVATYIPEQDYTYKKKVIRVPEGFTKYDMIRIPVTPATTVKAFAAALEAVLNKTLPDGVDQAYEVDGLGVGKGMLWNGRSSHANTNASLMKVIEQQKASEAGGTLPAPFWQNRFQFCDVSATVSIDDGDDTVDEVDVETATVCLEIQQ
Put plainly: Leishmania donovani Ubiquitin Activating Enzyme (LdE1). It counts as functional. To be noted: 30 µM.

Experiment [3] has as its target AMP-activated protein kinase, AMPK (Homo sapiens) (UniProt P54646+O43741+P54619+Q9UGJ0+Q9Y478+Q13131+Q9UGI9). Kind of experiment: AMP-dependent Kinase enzyme assay. An in vitro enzyme assay that detects ADP turnover that is directly proportional to AMPK activity. This uses naive AMPK that is activated during the assay with MK-8722. It counts as functional. The note with it: 30 µM.

Experiment [4] concerns the target Sialic acid-binding Ig-like lectin 9 (Homo sapiens) (UniProt Q9Y336). Put plainly: Hs-Siglec9 ALPHAscreen SOP 20170721. The note with it: 10 µM.
Experiment [5] deals with Trypanosoma cruzi. Kind of experiment: Trypanosoma cruzi phosphomannomutase and mannose-1-phosphate guanylyltransferase assay. It counts as functional. To be noted: 10 µM.
Experiment [6] addresses T2, Arginase-2, mitochondrial (Homo sapiens) (UniProt P78540).
T2 sequence (whole entry): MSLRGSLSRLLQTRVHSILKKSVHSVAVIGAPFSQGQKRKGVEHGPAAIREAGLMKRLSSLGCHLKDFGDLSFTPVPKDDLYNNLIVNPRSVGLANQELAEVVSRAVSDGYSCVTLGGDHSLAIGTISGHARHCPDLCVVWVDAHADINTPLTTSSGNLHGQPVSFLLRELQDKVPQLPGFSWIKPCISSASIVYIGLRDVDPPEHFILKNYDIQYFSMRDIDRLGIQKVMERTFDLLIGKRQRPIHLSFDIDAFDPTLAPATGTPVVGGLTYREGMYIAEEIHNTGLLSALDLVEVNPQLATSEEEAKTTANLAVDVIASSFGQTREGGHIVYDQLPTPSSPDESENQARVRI
Put plainly: in vitro enzyme assay to detect the production of urea directly proportional to the activity of Arginase II. Further: in the data most compounds retested in dose-response had high values. It counts as functional. To be noted: 33.3 µM.

The target in experiment [7] is T3, Proteasome subunit beta (Trypanosoma cruzi) (UniProt O96673).
T3 sequence (whole entry): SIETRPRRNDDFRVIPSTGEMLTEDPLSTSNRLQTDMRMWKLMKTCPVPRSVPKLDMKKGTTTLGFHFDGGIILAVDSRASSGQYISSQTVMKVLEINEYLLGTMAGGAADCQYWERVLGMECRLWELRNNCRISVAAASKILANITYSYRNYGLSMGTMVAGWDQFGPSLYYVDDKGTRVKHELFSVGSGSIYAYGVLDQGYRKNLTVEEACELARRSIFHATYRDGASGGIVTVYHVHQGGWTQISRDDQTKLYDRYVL
Kind of experiment: Trypanosoma cruzi proteasome chymotrypsin-like activity (TcProtChymo) assay. Further: in the data most compounds retested in dose-response had high values. The note with it: 9.37 µM. It counts as functional.

For experiment [8], the species on record is Homo sapiens. Kind of experiment: To identify inhibition of the IFN signalling (Jak-Stat) pathway via expression of an eGFP reporter gene under the control of an IFN-stimulated response element (ISRE) containing MxA promoter. It counts as functional. The note with it: 30 µM.
The target in experiment [9] is T4, Tyrosyl-tRNA synthetase, putative (Trypanosoma cruzi (strain CL Brener)) (UniProt Q4DSP6).
T4 sequence (whole entry): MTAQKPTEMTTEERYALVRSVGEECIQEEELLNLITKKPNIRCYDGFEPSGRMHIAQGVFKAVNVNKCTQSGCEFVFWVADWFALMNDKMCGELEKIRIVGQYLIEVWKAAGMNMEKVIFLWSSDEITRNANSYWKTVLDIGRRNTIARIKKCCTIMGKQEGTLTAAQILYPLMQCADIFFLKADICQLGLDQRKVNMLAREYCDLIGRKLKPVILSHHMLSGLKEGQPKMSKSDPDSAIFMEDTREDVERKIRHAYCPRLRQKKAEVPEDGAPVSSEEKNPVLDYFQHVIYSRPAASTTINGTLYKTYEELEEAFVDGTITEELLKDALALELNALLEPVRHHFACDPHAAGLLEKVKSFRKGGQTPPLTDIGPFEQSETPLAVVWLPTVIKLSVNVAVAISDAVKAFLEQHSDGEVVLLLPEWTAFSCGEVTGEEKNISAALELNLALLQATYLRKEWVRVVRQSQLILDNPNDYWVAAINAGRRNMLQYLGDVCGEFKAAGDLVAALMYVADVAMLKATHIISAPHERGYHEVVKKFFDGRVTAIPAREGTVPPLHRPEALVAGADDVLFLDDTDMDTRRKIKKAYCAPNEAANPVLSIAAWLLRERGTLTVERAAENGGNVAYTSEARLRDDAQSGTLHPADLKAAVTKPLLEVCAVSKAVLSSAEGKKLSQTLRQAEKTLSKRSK
Kind of experiment: Trypanosoma cruzi tyrosyl tRNA synthetase (TcYRS) _High Tyrosine SOP. Further: in the data most compounds retested in dose-response had high values. The experiment is classed as functional. The note with it: 30 µM.

In experiment [10] the target is T4, Tyrosyl-tRNA synthetase, putative (Trypanosoma cruzi (strain CL Brener)). Put plainly: Trypanosoma cruzi tyrosyl tRNA synthetase (TcYRS) SOP. It counts as functional. To be noted: 30 µM.
In experiment [11] the target is Chromo domain-containing protein 1 (Saccharomyces cerevisiae (strain ATCC 204508 / S288c) (Baker's yeast)) (UniProt P32657). Put plainly: ScCHD-1 Enzyme Inhibition Assay. Further: in the data most compounds retested in dose-response had high values. The experiment is classed as functional. The note with it: 30 µM.
Chromo domain-containing protein 1 (Saccharomyces cerevisiae (strain ATCC 204508 / S288c) (Baker's yeast)), sequence (P32657 whole entry, the tested form may be a part): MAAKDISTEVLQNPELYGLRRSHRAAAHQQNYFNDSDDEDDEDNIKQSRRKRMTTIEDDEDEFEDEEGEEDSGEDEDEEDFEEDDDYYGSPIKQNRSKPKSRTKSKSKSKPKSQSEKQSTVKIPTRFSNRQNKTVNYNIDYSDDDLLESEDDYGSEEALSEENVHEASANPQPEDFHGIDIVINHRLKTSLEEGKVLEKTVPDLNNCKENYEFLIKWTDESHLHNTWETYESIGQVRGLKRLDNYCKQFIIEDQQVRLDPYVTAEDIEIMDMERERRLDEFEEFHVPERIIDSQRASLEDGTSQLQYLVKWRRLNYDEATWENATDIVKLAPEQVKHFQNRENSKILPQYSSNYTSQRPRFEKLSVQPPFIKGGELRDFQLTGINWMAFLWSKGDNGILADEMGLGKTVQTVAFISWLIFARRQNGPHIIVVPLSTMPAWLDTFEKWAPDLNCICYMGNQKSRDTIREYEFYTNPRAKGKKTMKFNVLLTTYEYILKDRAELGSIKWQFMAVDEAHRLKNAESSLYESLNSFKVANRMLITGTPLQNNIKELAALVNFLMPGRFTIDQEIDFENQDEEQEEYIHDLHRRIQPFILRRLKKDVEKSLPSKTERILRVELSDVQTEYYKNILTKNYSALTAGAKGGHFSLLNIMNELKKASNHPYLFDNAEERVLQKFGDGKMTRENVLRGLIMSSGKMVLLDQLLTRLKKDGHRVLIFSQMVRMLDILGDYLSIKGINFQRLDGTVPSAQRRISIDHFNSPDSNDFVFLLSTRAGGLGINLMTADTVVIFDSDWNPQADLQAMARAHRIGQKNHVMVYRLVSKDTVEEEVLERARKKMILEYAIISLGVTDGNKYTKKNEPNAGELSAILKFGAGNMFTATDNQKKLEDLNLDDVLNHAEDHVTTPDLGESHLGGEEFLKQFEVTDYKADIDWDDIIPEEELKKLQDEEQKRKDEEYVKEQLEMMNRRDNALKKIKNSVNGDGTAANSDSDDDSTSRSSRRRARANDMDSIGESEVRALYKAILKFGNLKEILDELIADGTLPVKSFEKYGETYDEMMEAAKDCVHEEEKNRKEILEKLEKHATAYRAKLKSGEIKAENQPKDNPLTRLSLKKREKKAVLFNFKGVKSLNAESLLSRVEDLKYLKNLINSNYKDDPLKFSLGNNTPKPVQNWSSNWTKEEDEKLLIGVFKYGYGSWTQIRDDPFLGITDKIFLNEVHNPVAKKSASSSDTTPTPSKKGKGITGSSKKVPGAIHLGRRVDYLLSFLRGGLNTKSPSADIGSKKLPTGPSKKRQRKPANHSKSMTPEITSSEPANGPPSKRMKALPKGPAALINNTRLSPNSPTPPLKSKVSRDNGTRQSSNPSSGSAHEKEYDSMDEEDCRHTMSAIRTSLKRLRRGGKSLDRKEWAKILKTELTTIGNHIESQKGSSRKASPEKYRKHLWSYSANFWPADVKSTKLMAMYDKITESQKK

Sialic acid-binding Ig-like lectin 9 (Homo sapiens), sequence (Q9Y336 whole entry): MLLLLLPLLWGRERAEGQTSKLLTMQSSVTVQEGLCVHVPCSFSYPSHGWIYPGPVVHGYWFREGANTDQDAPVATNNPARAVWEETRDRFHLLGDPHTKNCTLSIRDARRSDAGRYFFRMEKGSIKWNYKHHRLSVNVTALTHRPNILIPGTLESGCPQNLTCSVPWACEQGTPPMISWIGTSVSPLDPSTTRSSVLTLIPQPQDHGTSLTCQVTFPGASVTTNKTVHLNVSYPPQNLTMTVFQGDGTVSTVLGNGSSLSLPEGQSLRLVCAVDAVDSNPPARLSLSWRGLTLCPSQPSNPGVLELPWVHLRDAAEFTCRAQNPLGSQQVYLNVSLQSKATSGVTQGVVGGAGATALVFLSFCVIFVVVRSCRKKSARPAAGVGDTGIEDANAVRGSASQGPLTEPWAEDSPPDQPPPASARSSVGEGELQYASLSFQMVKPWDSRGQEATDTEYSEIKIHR
Protein translocase subunit SecA (Escherichia coli (strain K12)), sequence (P10408 whole entry): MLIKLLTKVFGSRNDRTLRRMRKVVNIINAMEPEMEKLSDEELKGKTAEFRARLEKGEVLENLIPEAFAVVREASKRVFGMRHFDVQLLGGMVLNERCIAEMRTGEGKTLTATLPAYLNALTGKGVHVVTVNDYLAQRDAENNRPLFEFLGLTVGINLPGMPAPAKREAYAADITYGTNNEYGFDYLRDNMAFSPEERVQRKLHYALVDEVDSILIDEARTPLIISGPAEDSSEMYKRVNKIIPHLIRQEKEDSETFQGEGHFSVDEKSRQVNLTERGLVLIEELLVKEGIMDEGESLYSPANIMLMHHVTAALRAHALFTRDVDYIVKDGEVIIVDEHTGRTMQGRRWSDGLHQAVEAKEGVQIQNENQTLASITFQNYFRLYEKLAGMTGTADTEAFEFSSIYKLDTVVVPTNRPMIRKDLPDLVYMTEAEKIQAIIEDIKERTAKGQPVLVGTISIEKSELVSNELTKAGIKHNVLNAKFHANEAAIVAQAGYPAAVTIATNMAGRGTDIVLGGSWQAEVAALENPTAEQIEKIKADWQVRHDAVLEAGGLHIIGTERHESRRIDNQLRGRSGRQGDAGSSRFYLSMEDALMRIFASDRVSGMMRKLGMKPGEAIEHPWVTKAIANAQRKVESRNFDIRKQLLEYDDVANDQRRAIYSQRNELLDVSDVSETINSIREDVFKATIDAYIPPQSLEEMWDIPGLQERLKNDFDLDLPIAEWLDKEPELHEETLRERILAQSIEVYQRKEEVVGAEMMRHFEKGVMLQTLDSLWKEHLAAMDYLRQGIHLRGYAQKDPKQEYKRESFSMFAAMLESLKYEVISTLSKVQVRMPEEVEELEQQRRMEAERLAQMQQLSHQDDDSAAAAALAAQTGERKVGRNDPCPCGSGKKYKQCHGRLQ

In the case of `Cc1ccc(CNC(=O)CN2CCN(CC(O)c3ccco3)CC2)cc1` (stereo not given), the Percent Effect was -2.27% in [1]; 20.8% in experiment [2]; -4.52% in experiment [3]; -0.747% in [4]; 0.0986% in experiment [5]; -1.94% in experiment [6]. Moreover, the Percent Effect is 9.4% in [7]; 7.63% in [8]; 4.23% in experiment [9]; 24.4% in experiment [10]; -10.3% in experiment [11].
Regarding `Cc1cc(C)c(CNC(=O)NCCOc2ccc3c(c2)CCC3)c(=O)[nH]1`, the Percent Effect is -3.48% in experiment [1]; -5.26% in [2]; 0.256% in experiment [3]; 7.3% in experiment [4]; 9.96% in [5]; 0.383% in [6]. The Percent Effect in [7] worked out at 0%; in [8], 3.96%; in experiment [9] it was 1.47%; in [10], 0%; in experiment [11], 3.04%.
In the case of `COCCN1C[C@@H](C)[C@@]2(COCCN(C(=O)Cc3ccccc3)C2)C1`, the Percent Effect was -2.42% in experiment [1]; 10.7% in experiment [2]; 4.69% in [3]; 6.89% in experiment [4]; 1.54% in experiment [5]; -54.7% in [6]. In addition, the Percent Effect is 5.13% in experiment [7]; -15.6% in experiment [8]; 5.21% in experiment [9]; 12.5% in experiment [10]; -7.47% in [11].
As to `O=C(NCCc1ccccn1)NC1CCN(c2ncccn2)CC1`, the Percent Effect in experiment [1] was -2.63%; in experiment [2], 16.4%; in experiment [3], 1.28%; in experiment [4] it was 3.94%; in experiment [5], -1.59%; in experiment [6] it was 2%. Besides, the Percent Effect is 12.9% in experiment [7]; -1.99% in [8]; 9.38% in [9]; 23.5% in experiment [10]; -4.07% in [11].
`Cc1cnc2c(c1NCc1ccncc1)c(=O)n(C)c(=O)n2C`: the Percent Effect in experiment [1] was -2.14%; in experiment [2] it was 0%; in experiment [3], 5.25%; in experiment [4], -12.3%; in [5], -5.68%; in experiment [6], -11.4%. In addition, the Percent Effect in experiment [7] was 17.6%; in experiment [8] it was 29.2%; in [9], 4.3%; in experiment [10] it was 10%; in [11], -2.51%.
Take `CC(C)CCNC(=O)c1sccc1N(C)S(=O)(=O)c1ccccc1`: the Percent Effect in experiment [1] was -0.473%; in experiment [2], 23.7%; in [3], -3.53%; in [4] it was -18.2%; in [5], -0.0974%; in [6] it was -3.55%. Further, the Percent Effect in [7] was 10.3%; in [8], 23.3%; in [9] it was -3.19%; in experiment [10] it was 5.2%; in experiment [11], -3.5%.
`CC(=O)c1ccc(OCC(=O)NC(C)CCc2ccco2)cc1` (stereo not given): the Percent Effect was -0.558% in [1]; 5.41% in experiment [2]; 7.91% in experiment [3]; -3.5% in experiment [4]; -7.34% in [5]; 1.91% in [6]. Further, the Percent Effect in [7] was 19.8%; in experiment [8] it was 6.38%; in [9] it was 3.7%; in experiment [10] it was 2.44%; in experiment [11], -1.85%.
On to `Cc1nn(C(C)C)c(C)c1NC(=O)c1ccncc1`, for which the Percent Effect was -2.46% in experiment [1]; 16.4% in [2]; -7.09% in experiment [3]; 5.06% in experiment [4]; 5.56% in [5]; 0.399% in experiment [6]. For the same molecule, the Percent Effect in experiment [7] is 16.5%; in [8], -7.45%; in experiment [9], 10.4%; in experiment [10] it was 11.1%; in experiment [11], -7.44%.
On to `Cc1n[nH]c(C)c1C1CCCN1C(=O)NCC(=O)NC(C)(C)C` (stereo not given), for which the Percent Effect in experiment [1] was -4.22%; in experiment [2] it was 0%; in experiment [3], 26.9%; in experiment [4], 3.62%; in experiment [5], -6.86%; in experiment [6], 2.27%. The Percent Effect in experiment [7] is 3.9%; in experiment [8], 0.328%; in experiment [9] it was 1.07%; in [10] it was 2.5%; in experiment [11], -0.359%.
`COCc1nc(CN2CCC3(CCCO3)CCC2=O)no1` (stereo not given): the Percent Effect in experiment [1] was -7.29%; in experiment [2], 5.33%; in experiment [3], -4.46%; in experiment [4], 6.25%; in [5], 7.3%; in experiment [6], -2.6%. Also, the Percent Effect was 12% in experiment [7]; 10.4% in experiment [8]; 6.01% in [9]; 3.7% in experiment [10]; -5.51% in experiment [11].
